Results filed as inconclusive are left out. Calls of active or inactive are those of the source. The call rests on the fitted dose curve; in most records, active means well fitted cell-killing curve with a large enough effect in the repeat runs; inconclusive means weak or mixed curves, or effect the other way; inactive means no such curve, though single readings can be large or run the other way.
experiment: qHTS assay for identifying genotoxic compounds that show differential cytotoxicity against isogenic chicken DT40 cell lines with known DNA damage response pathways - wild type cell line (AID 743012); settings: DT40 wild type chicken cells viability, CellTiter-Glo, 40 h; series mostly up to 68.4 µM; further: nearly all actives have a fitted effect of over 60% in size
Method in brief: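 First, wild type DT40 cells were plated at 300 per well and equilibrated about 0.5 h at 37 C/5% CO2. Next, compounds in DMSO were added and exposure lasted 40 h. Finally, CellTiter-Glo was added for 30 min at room temperature and luminescence recorded.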
Potency means the concentration at half of the fitted maximal effect.

Row | SMILES | Potency
1 | C=C1C(=C/C=C2\CCC[C@]3(C)[C@@H]([C@H](C)CCCC(C)(C)O)CC[C@@H]23)C[C@@H](O)C[C@@H]1O | 5.96 µM (active)
2 | C=C1C(=C/C=C2\CCC[C@]3(C)[C@@H]([C@H](C)/C=C/[C@H](C)C(C)C)CC[C@@H]23)C[C@@H](O)C[C@@H]1O | 13.3 µM (active)
3 | O=C(CCCN1CCC(n2c(=S)[nH]c3ccccc32)CC1)c1ccc(F)cc1 | 11.9 µM (active)
4 | CC(C)[C@@H](N)C(=O)O | inactive
5 | CCCCCCCCCCCCCCCC(=O)OC[C@@H](COP(=O)([O-])OCC[N+](C)(C)C)OC(=O)CCCCCCCCCCCCCCC | inactive
6 | CCC(=O)O[C@H]1CC[C@H]2[C@@H]3CCc4cc(O)ccc4[C@H]3CC[C@]12C | 23.7 µM (active)
7 | COc1cc(/C=C/C(=O)N2CCN(CC(=O)N3CCCC3)CC2)cc(OC)c1OC | inactive
8 | Cc1nnc(C(C)C)n1C1C[C@H]2CC[C@@H](C1)N2CC[C@H](NC(=O)C1CCC(F)(F)CC1)c1ccccc1 (stereo partly specified) | inactive
9 | CC1=C(/C=C/C(C)=C/C=C/C(C)=C/C=C/C=C(C)/C=C/C=C(C)/C=C/C2=C(C)C[C@@H](O)CC2(C)C)C(C)(C)C[C@H](O)C1 | 7.5 µM (active)
10 | O=C(O)CCC/C=C\C[C@@H]1[C@@H](/C=C/[C@@H](O)COc2cccc(Cl)c2)[C@H](O)C[C@@H]1O | inactive
11 | COc1cc([C@@H]2c3cc4c(cc3C(O[C@@H]3O[C@@H]5COC(c6cccs6)O[C@H]5[C@H](O)[C@H]3O)C3COC(=O)[C@@H]32)OCO4)cc(OC)c1O (stereo partly specified) | 0.0119 µM (active)
